Experimental data reported in PubChem BioAssay (NCATS).
Records with an inconclusive call do not appear. Where a call stands in place of a potency, no number is given. A number with no mark means an inactive call. The source made the active and inactive calls. Unless noted, the call rests on the fitted dose curve; in most records, active means well fitted curve in the direction sought with a large enough effect; inconclusive means small, poorly fitted or top-dose-only effect, or another doubt; inactive means no such curve, though single readings can be large; an effect the other way counts as inactive or inconclusive.

Assays:
[1] = target: Luciferin 4-monooxygenase (Photinus pyralis) (UniProt P08659); experiment: Biochemical firefly luciferase enzyme assay for NPC (AID 624030); further: nearly all actives have a fitted effect of over 70% in size; further: potency means the concentration at half of the fitted maximal effect
How it was run: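 Purified P. pyralis luciferase at 10 nM in 50 mM Tris Acetate (final), luminescence read within 5 minutes of enzyme addition to compounds. Activity normalised to PTC124 versus DMSO; concentration-response curves classed by r2, magnitude and activity.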

[2] = S16 Schwann cell viability assay (CellTiter-Glo assay) (AID 624031);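 further: cellular ATP luminescence as a viability measure; nearly all actives have a fitted effect of over 70% in size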
How it was run: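 Luminescent ATP read-out (CellTiter-Glo) after 24 h compound exposure of native S16 rat Schwann cells at 37 °C. Signals were normalized between cell-free wells and DMSO-treated cells, set as 0% activity.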

[3] = S16 Schwann cell PMP22 intronic element firefly luciferase assay (AID 624032); further: nearly all actives have a fitted effect of over 30% in size; further: potency means the concentration at half of the fitted maximal effect
How it was run: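 Rat S16 Schwann cells stably carrying firefly luciferase driven by a PMP22 intronic element, in 10% FBS, treated 24 h at 37 C. ONE-Glo luminescence normalized to PTC124 control and DMSO (0%); curves classed by r2, magnitude and activity.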

[4] = S16 Schwann cell PMP22 intronic element beta-lactamase assay (AID 624044; calls by dose curve; further: nearly all actives have a fitted effect of over 15% in size); conditions: S16 rat Schwann cells, PMP22 element beta-lactamase FRET, 24 h; ratio activity, negative = inhibition: at 38.3 µM (top of the series) unless noted
How it was run: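 Rat S16 Schwann cells with beta-Lac driven by a PMP22 intronic element, compound-treated 24 h at 37 °C. LiveBLAzer FRET B/G read: 460 nm normalized to potassium clavulanate vs DMSO; 535 nm FRET as viability; concentration-effect curves classified.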

Sequence of Luciferin 4-monooxygenase (Photinus pyralis) (P08659 whole entry, looked up): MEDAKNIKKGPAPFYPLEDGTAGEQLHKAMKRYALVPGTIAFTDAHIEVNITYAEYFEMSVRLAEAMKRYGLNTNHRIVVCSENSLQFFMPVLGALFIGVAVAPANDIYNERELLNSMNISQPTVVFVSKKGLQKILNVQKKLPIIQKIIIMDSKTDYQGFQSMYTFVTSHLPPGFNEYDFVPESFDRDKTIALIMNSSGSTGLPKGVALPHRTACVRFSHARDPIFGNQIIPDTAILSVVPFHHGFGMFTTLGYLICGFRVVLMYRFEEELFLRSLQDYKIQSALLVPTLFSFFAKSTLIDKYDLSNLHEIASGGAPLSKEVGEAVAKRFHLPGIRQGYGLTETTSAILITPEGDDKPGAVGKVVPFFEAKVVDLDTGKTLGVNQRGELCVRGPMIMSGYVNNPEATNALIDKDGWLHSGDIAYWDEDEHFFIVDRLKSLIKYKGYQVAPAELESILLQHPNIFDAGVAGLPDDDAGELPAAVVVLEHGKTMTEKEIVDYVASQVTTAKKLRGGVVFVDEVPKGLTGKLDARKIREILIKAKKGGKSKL

| Structure (SMILES) | Potency [1] | Potency [2] | Potency [3] | ratio activity, negative = inhibition [4] [%] |
| --- | --- | --- | --- | --- |
| COC(=O)[C@@H](N)CS | inactive | inactive | – | – |
| CCCCCCCCCCCCCC(=O)OCC(COP(=O)([O-])OCC[N+](C)(C)C)OC(=O)CCCCCCCCCCCCC (centres undefined) | inactive | inactive | – | – |
| CCCCC[C@H](O)/C=C/[C@@H]1[C@H]2C/C(=C/CCCC(=O)O)O[C@H]2C[C@H]1O | inactive | inactive | inactive | – |
| COc1cc(NCCCC(C)N)c2ncccc2c1 (centres undefined) | inactive | – | – | – |
| O=P(O)(O)OP(=O)(O)O | inactive | inactive | 1.81 µM (active) | – |
| O=C(O)CCC/C=C\C[C@@H]1[C@@H](/C=C/[C@@H](O)COc2cccc(Cl)c2)[C@H](O)C[C@@H]1O | inactive | inactive | inactive | – |
| CC(C)Cc1ccc([C@@H](C)C(=O)NS(C)(=O)=O)cc1 | inactive | inactive | inactive | – |
| CC(C)=CCC/C(C)=C/C=C/C(C)=C/C=C/C(C)=C/C=C/C=C(C)/C=C/C=C(C)/C=C/C=C(\C)CCC=C(C)C | inactive | inactive | inactive | – |
| CC1CC(O)CC(C)(C)C1 (centres undefined) | inactive | inactive | inactive | – |
| O=P(O)(O)CP(=O)(O)O | inactive | inactive | inactive | – |
| C[C@]12CC[C@@H]3c4ccc(OC(=O)c5ccccc5)cc4CC[C@H]3[C@@H]1CC[C@@H]2O | inactive | inactive | 3.61 µM (active) | – |
| c1ccc(-n2cnnn2)cc1 | inactive | inactive | – | – |
| Cc1ncc(C[n+]2csc(CCO)c2C)c(N)n1 | inactive | inactive | – | – |
| FCOC(C(F)(F)F)C(F)(F)F | inactive | inactive | inactive | – |
| NCC[C@H](O)C(=O)N[C@@H]1C[C@H](N)[C@@H](O[C@H]2O[C@H](CN)CC[C@H]2N)[C@H](O)[C@H]1O[C@H]1O[C@H](CO)[C@@H](O)[C@H](N)[C@H]1O | inactive | inactive | inactive | – |
| S=C=Nc1ccc(N=C=S)cc1 | inactive | inactive | inactive | – |
| CC12CCC(C[N+](C)(CCC[N+](C)(C)C)C1)C2(C)C (centres undefined) | inactive | inactive | – | – |
| FC(F)OC(Cl)C(F)(F)F (centres undefined) | inactive | inactive | inactive | – |
| O=C(Nc1ccc(O)cc1)c1ccccc1O | 14.4 µM (active) | inactive | inactive | – |
| COc1ccc(/C=C/C(=O)OCCC(C)C)cc1 | 11.4 µM (active) | inactive | inactive | – |
| CC1(O)CCC(C(C)(C)O)CC1 (centres undefined) | inactive | inactive | inactive | – |
| O=C(O)C1=C(CSc2nnnn2CS(=O)(=O)O)CS[C@@H]2[C@H](NC(=O)[C@H](O)c3ccccc3)C(=O)N12 | inactive | inactive | – | – |
| N=C(N)c1ccc(/C=C/c2ccc(C(=N)N)cc2O)cc1 | inactive | inactive | – | – |

| Structure (SMILES) | Potency [1] | Potency [2] | Potency [3] | ratio activity, negative = inhibition [4] [%] |
| --- | --- | --- | --- | --- |
| CCOC(=O)c1c[nH]c2cc(OCC(C)C)c(OCC(C)C)cc2c1=O | inactive | inactive | inactive | – |
| NC(=O)[C@H]1O[C@@H](O)[C@H](O)[C@@H](O)[C@@H]1O | inactive | inactive | inactive | – |
| CCOC(C)OCC | inactive | inactive | inactive | – |
| O=C(O[C@H]1CN2CCC1CC2)N1CCc2ccccc2[C@@H]1c1ccccc1 | inactive | inactive | – | – |
| CN(C)CCCSc1ccccc1NC(=O)/C=C/c1ccccc1 | inactive | inactive | inactive | – |
| CN1CCCC(CN2c3ccccc3Sc3ccccc32)C1 (centres undefined) | inactive | – | – | – |
| O=S(=O)(O)CCCS(=O)(=O)O | inactive | inactive | – | – |
| CCN(CC)C(=S)S | inactive | – | – | – |
| CC(=O)[C@H]1CC[C@H]2[C@@H]3C=CC4=CC(=O)CC[C@@]4(C)[C@H]3CC[C@]12C | inactive | inactive | – | – |
| C/C=C/C=C/C(=O)O | inactive | inactive | inactive | – |
| CN1c2c(nc(N)[nH]c2=O)NCC1CNc1ccc(C(=O)NC(CCC(=O)O)C(=O)O)cc1 (centres undefined) | inactive | inactive | inactive | – |
| CC(=O)N[C@@H](C=O)[C@@H](O)[C@H](O)[C@H](O)CO | inactive | – | – | – |
| CCCCCCCCCCCCCCCCCC[N+](C)(C)CCC[Si](OC)(OC)OC | inactive | inactive | – | – |
| CC(=O)NCCCS(=O)(=O)O | inactive | inactive | – | – |
| COc1ccc(C[C@H](C)NC[C@@H](O)c2ccc(O)c(NC=O)c2)cc1 | inactive | – | – | – |
| N[C@H](CC(=O)O)C(=O)O | inactive | inactive | – | – |
| Nc1nc(=O)n([C@@H]2CS[C@H](CO)O2)cc1F | inactive | inactive | inactive | – |
| O=C(CCCN1CCC(C(=O)c2ccc(F)cc2)CC1)c1ccc(F)cc1 | inactive | inactive | inactive | -12.9 |
| NCC(O)CC(=O)O (centres undefined) | inactive | inactive | inactive | 4.25 |
| Cc1cccc(C)c1NC(=O)C1CCCCN1C (centres undefined) | inactive | inactive | inactive | – |
| Cc1cccc(C)c1NC(=O)NC1=CCCN1C | inactive | inactive | inactive | 3.11 |
| O=C(O)COc1ccccc1/C=N/NC(=O)c1ccncc1 | inactive | inactive | inactive | – |
| CC(C)(CO)[C@@H](O)C(=O)NCCC(=O)NCCSSCCNC(=O)CCNC(=O)[C@H](O)C(C)(C)CO | inactive | inactive | inactive | 2.37 |
